Source: PubChem
Pf growth 96h – Primary qHTS for delayed death inhibitors of the malarial parasite plastid, 96 hour incubation. P. falciparum luciferase reporter growth, 96 h. Potency, µM (series often up to 28.7 µM), for inactives: at the highest dose activity change, negative = inhibition, most hits filed as inhibitors. 320,000 tested, 6.9% active. AID 504834, 2011; further: potency means the concentration at half of the fitted maximal effect
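Erythrocytes infected with luciferase-expressing P. falciparum were dispensed at 2% hematocrit and 0.05% parasitemia (final), then incubated with compounds 96 hours at 37 C in 5% CO2. Luminescence after detection reagent addition reported growth.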
Pf growth 48h – Primary qHTS for delayed death inhibitors of the malarial parasite plastid, 48 hour incubation. P. falciparum luciferase growth in erythrocytes, 48 h. Potency, µM (top dose mostly 28.7 µM), inactives show at the highest dose activity change, negative = inhibition, most hits filed as inhibitors. 310,000 tested, 5.9% active; further: potency means the concentration at half of the fitted maximal effect
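In quantitative HTS format, infected erythrocytes bearing luciferase-reporter parasites were treated for a single generation at 37 C. Luminescence after adding detection reagent served as the growth measure.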
HCMV antiviral – qHTS Assay for inhibitors of the human cytomegalovirus (HCMV); HFF cells, HCMV-luciferase reporter, 72 h; hits give low values; 410,000 tested, 4.5% active; AID 1259415, 2018; activity change, negative = inhibition, % at 57.5 µM; in the data active means activity change below about -60%; inconclusive means no clear call, values can overlap the other calls; inactive means above about -39%
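HFF cells seeded 16 h at 37C, treated with compounds, infected with luciferase-reporter HCMV at MOI 1 PFU/cell; luciferase read at 72 h post infection, normalized to buffer-only and Salinomycin controls.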
HCV inh – qHTS Assay for Inhibitors of Hepatitis C Virus (HCV) | Huh7.5.1 HCVcc-Cre infection, luciferase reporter, 44 h | Potency, µM (top dose mostly 41.8 µM), for the others: at the highest dose activity change, negative = inhibition, most hits filed as inhibitors | 340,000 tested, 3.4% active | AID 651820, 2012; further: potency means the concentration at half of the fitted maximal effect
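Seed cells (1,000/well) for 4 h; treat with compound and infect with HCVcc-Cre, moi about 0.5. Incubate 44 h, then detect luciferase activity.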
An asterisk follows results filed as active; ? = inconclusive; nt = no result given. Hits are enriched below; roughly 13% of the tested compounds scored in any of these assays. Unless noted, the call rests on the fitted dose curve; in most records, active means well fitted inhibition curve with a large enough effect; inconclusive means small, poorly fitted or top-dose-only effect, or another doubt; inactive means no such curve, though single readings can be large or run the other way. On the % scale 0 is the no-effect control and ±100 the full control effect.

SMILES | Pf growth 96h | Pf growth 48h | HCMV antiviral | HCV inh
O=C(CCCOc1ccccc1)Nc1ccc(Cl)c(S(=O)(=O)N2CCOCC2)c1 | nt | nt | -73.4* | 7.08µM*
CC1CCC(O)C/C1=C\C=C1/CCCC2(C)C1CCC2C(C)/C=C/C(C)C(C)C (stereo unspecified) | -24.6% | -5.8% | nt | nt
COc1ccc(OC)c(N(CC(=O)NC2CCCC2)S(=O)(=O)c2ccc(OC)c(OC)c2)c1 | 5.86µM* | ? | 146.3 | 3.2%
Cc1no[n+]([O-])c1COc1ccc(/C=N/n2nnnc2N)cc1 | 11.7µM* | -29.3% | -14.0 | -17.8%
COc1ccc(-c2csc3nc(-c4cccnc4)nc(Cl)c23)cc1OC | 6.57µM* | 11.7µM* | -70.5* | ?
CCOc1ccc(-n2c(SCC(=O)Nc3cc(C)ccc3C)nc3c([nH]c4ccccc43)c2=O)cc1 | nt | nt | 8.6 | nt
COC(=O)C1CCCCN1C(=O)c1cc(COc2cccc3cccnc23)on1 (stereo unspecified) | 100.6% | 13.1% | -4.8 | -10.4%
O=S(=O)(NCC(c1cccnc1)N1CCN(Cc2ccccc2)CC1)c1cc(F)ccc1F (stereo unspecified) | 10.4µM* | ? | -4.3 | 4.2%
O=C(CN1C(=O)CCn2nc(-c3ccccc3)cc21)NCc1ccc(F)cc1 | nt | nt | -0.3 | nt
Cc1ccc(-c2cc(=O)c3cc(F)ccc3[nH]2)cc1 | 10.4µM* | ? | -0.4 | -5.8%
O=C(COc1ccc(C(=O)c2ccccc2)cc1)NCc1ccc(F)cc1 | 286.5% | 8.3% | -76.0* | -7.9%
COC(=O)C1CCN(C(=O)CSc2nnc(-c3ccncc3)o2)CC1 | 5.22µM* | 12.7% | -0.3 | -12.5%
COCCNC(=O)CCCn1c(SCC(=O)c2ccc(Br)cc2)nc2c(sc3ccccc32)c1=O | nt | nt | 5.9 | nt
CCCNC(=O)N1[C@H]2CC[C@@H]1C(C(=O)OC)=C(c1ccc(F)cc1F)C2 | 29.0% | 39.4% | -15.6 | 10.2%
COc1cccc(CNC(=O)CN(c2ccc(C(C)C)cc2)S(=O)(=O)c2c(C)n[nH]c2C)c1 | nt | nt | -24.4 | nt
COc1cccc(C2c3[nH]c4ccccc4c3CCN2CCCn2cccn2)c1 (stereo unspecified) | ? | ? | -10.4 | -29.9%
O=C(Cn1c(=O)ccn(Cc2ccccc2)c1=O)Nc1cccc(S(=O)(=O)N2CCOCC2)c1 | -6.6% | ? | -18.6 | -10.5%
Cc1ccccc1C(=O)Nc1nnc2n1CCS2 | nt | nt | 48.4 | nt
CCc1ccc(C2=C(C)C(N3CCC(C(=O)NCCc4ccco4)CC3)=NS2(=O)=O)cc1 | nt | nt | -62.3* | nt
CC(C)Oc1ccccc1C1CC(=O)Nc2cc3c(cc21)OCCO3 (stereo unspecified) | nt | ? | -103.0* | ?
C[C@@H]1CN([C@H](C)CO)C(=O)CCCn2nncc2CO[C@H]1CN(C)C(=O)Nc1ccc2c(c1)OCCO2 | nt | nt | 44.4 | nt
CCOC(=O)CSc1nc2c(sc(=S)n2Cc2ccco2)c(=O)n1-c1ccc(F)cc1 | 36.3% | 10.4µM* | -20.3 | ?
C#CC[N+]1(CC#Cc2cccc(C)c2)CCCCC1 | -12.1% | 1.47µM* | ? | -3.6%
O=C(CCc1ccccc1)NC1CC(=O)N(c2cccc(F)c2)C1 (stereo unspecified) | nt | nt | 40.2 | nt
NCCC(=O)N1c2ccccc2Sc2ccc(Cl)cc21 | -2.9% | ? | 34.7 | ?
SMILES | Pf growth 96h | Pf growth 48h | HCMV antiviral | HCV inh
Cc1c(C(=O)Nc2ccccc2)sc2nc(-c3cc4cc(Cl)ccc4oc3=O)[nH]c(=O)c12 | nt | nt | 10.0 | nt
COc1ccc(CCNC(=O)C(=O)NCCC2CCCCN2S(=O)(=O)c2cccs2)cc1 (stereo unspecified) | 7.38µM* | ? | -29.6 | ?
COC(=O)C1=C(C)N(c2ccc(OC)cc2)C(C)=C(C(=O)OC)C1c1ccccc1 | ? | 1.31µM* | 15.7 | ?
O=C(Nc1cccc(-c2nc3ccccc3o2)c1)c1cccc2c(Cl)cccc12 | nt | nt | 26.2 | nt
CCCOC(=O)Nc1ccc([As](=O)(O)O)cc1NC(=O)OCCC | ? | ? | -80.1* | 25.9%
CCSc1nc2sc3c(c2c(=O)n1-c1ccc(OC)cc1)CCN(C)C3 | ? | ? | -30.9 | ?
C[C@H]1CC[C@@]2(C)[C@@H](CC[C@@H]3[C@@H]2CC[C@]2(C)[C@@H](O)CC[C@@H]32)C1 | ? | 5.0% | -100.3* | 14.0%
COc1ccc(N2CCN(C(=O)c3ccc(-n4nc(C)cc4C)cc3)CC2)cc1 | 7.7% | -13.1% | 35.0 | -24.4%
CCN(CC)c1ccc(/C=N/NC(=O)c2c[nH]c3ccccc23)cc1 | -12.6% | ? | -67.0* | ?
O=C(Cc1cccc(C(F)(F)F)c1)N1CCN(CC(=O)N2CCCC2)CC1 | ? | 13.1µM* | -4.3 | 10.8%
CN1CCc2c(sc3nc(SCC(=O)NCc4ccco4)n(-c4ccccc4)c(=O)c23)C1 | 0.928µM* | 9.28µM* | -8.3 | ?
O=S(=O)(c1ccc(F)cc1)N1CCC(Oc2cccc(C(F)(F)F)c2)CC1 | nt | nt | -6.6 | nt
C(#Cc1ccccc1)C[N+]1(CC#Cc2ccccc2)CCCCC1 | -21.8% | -13.7% | -62.3* | ?
COCCNCCCOc1ccc(Cl)cc1Br | ? | -13.1% | -17.9 | -0.9%
O=C(NC1CC1)C1=C[C@@H](c2csc3ccccc23)C[C@@H](OCCCCO)O1 | 13.1µM* | 10.4µM* | -37.2 | -1.7%
CN1CCN(C(c2ccccc2)c2sc3nc(-c4ccco4)nn3c2O)CC1 (stereo unspecified) | nt | nt | 4.0 | nt
CCn1c2ccccc2c2cc(NC(=O)COC(=O)c3ccc(O)cc3)ccc21 | 24.0% | -0.5% | -12.1 | ?
Cc1ccc(OCC(=O)Nc2nnc(SCc3cc(=O)n4cccc(C)c4n3)s2)cc1 | nt | nt | 11.6 | nt
COC(=O)c1cc(NC(=O)c2c(C)noc2C)ccc1N1CCOCC1 | 1.0% | 72.0% | 5.5 | 7.9%
CC(C)C[C@H]1CN([C@@H](Cc2ccccc2)CN2CCC[C@H]2CN2C(=O)C(=O)NC[C@@H]2Cc2ccccc2)C(=O)C(=O)N1CC1CCCCCC1 | nt | nt | -6.9 | nt
COCCCn1c(=O)/c(=C\c2ccccc2OC(C)C)s/c1=C(/C#N)C(=O)Nc1ccc(C(=O)O)cc1 | 1.47µM* | 1.85µM* | 0.0 | 3.2%
COC(=O)c1cc2sc(Cl)cc2n1CC(=O)N1CCCc2ccccc21 | 20.6% | 10.4µM* | nt | -8.6%
CCOc1ccc(/C=C(\C#N)C(=O)Nc2sc3c(c2C(=O)OC)CCC3)cc1OC | nt | nt | 15.9 | nt
CCOc1ccc(CCNC(=O)C2CCC(CNS(=O)(=O)c3ccc(Cl)cc3)CC2)cc1OCC (stereo unspecified) | nt | nt | 5.3 | nt
